# Screening data as filed in PubChem.
# Most compounds without a hit are left out; they make up all but 3.7% or so of the library.
# Anthrax LF inh2: inhibitors of Bacillus anthracis lethal factor protease; P15917; multiplex microsphere protease cleavage assay, LF; inhibition, % at 10 µM; 0.12% of 360,000 active; AID 588501; note: plate controls were buffer without enzyme for full effect and enzyme alone for no effect
# BoNT-F LC inh: BoNT F light chain protease inhibition. Multiplex microsphere protease cleavage assay, flow cytometry. inhibition, % at 10 µM. 0.22% of 360,000 active; in the data active = inhibition above about 35%, passing the limit was not always enough; inconclusive = no clear call, values can overlap the other calls; note: plate controls were buffer without enzyme for full effect and enzyme alone for no effect
# BoNT A protease: inhibitors of Botulinum neurotoxin A light chain protease | inhibition, % at 10 µM | multiplex microsphere protease substrate cleavage, flow cytometry | AID 588499 | 0.17% of 360,000 active; note: plate controls were buffer without enzyme for full effect and enzyme alone for no effect
# Autofluor counter: flagged as autofluorescent in microsphere protease counterscreen; 3.1% of 360,000 active; AID 624483; compound autofluorescence counterscreen, microsphere flow cytometry; stronger effect = higher value; fluorescence intensity (test concentration not listed); in the data active = fluorescence intensity above about 16000; inconclusive = no clear call, values can overlap the other calls
# MazF activator: MazEF (E. coli) toxin RNase activation; P0AE70; FAM/BHQ RNA-DNA oligo cleavage fluorescence, 5 h; activation, % at 20 µM; 0.32% of 350,000 active; in the data active = activation above about 50%
# Target sequence (P0AE70 whole entry, looked up): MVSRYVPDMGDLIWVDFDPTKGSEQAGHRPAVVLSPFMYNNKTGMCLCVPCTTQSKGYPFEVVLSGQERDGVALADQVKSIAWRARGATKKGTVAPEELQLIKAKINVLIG
# The depositor's hits bear a star; ? = inconclusive; / = no result shown. Cut-off read from the data, not from the text of the source, unless noted: active = inhibition above about 30%; inconclusive = no clear call, values can overlap the other calls; inactive = below that.
SMILES,Anthrax LF inh2,BoNT-F LC inh,BoNT A protease,Autofluor counter,MazF activator
O=C(c1cc(-c2cccs2)nc2ccccc12)N1CCN(S(=O)(=O)c2ccccc2)CC1,-3,3,0,16484*,0
Cc1ccc(/C=c2/sc3nnc(-c4ccccc4Cl)n3c2=O)o1,-3,-2,0,16190*,6
CCOc1ccc(C2C(C#N)=C(N)SC(N)=C2C#N)c(OCC)c1,25,?,44*,22485*,21
COc1ccc(-c2nnc(SCC(=O)NCc3ccco3)o2)cc1,-5,-34,-5,11192,0
O=C(c1ccccc1)N1CCCC(C(=O)N2CCCCCC2)C1 (stereo unspecified),-3,-6,-3,24585*,3
COc1ccccc1C(=O)Nc1ccc(S(=O)(=O)N2CCCC2)cc1,-4,-2,?,16385*,-11
COc1ccc(C(C)=O)cc1COC(=O)c1ccc(N)c([N+](=O)[O-])c1,2,-1,0,4054,10
CC(C)NC(=O)C1(C)CCN1C(=O)C(c1ccccc1)c1ccccc1 (stereo unspecified),-1,1,-1,3948,/
COc1ccccc1NC(=O)c1csc(-n2nc(C)cc2C(F)(F)F)n1,-2,1,?,21807*,9
CC(C#N)On1c(SC(C)C#N)nc2ccccc2c1=O (stereo unspecified),-4,-6,-4,25088*,10
CCCCCc1nnc(N)s1,-4,-1,-1,16328*,-1
Cc1ccccc1NC(=O)CN1C(=O)CSc2ccccc21,-5,0,1,4498,-1
Cc1ccc(C(O)c2ncc(-c3ccc(C(F)(F)F)cc3)[nH]2)cc1F (stereo unspecified),-3,-2,0,3808,/
CN1CCN(c2ccccc2NC(=O)COc2ccc(Br)cc2)CC1,-2,2,4,21142*,2
CC(=O)c1ccc(NC(=O)C2CCCNC2=O)cc1 (stereo unspecified),-4,-1,?,21778*,-8
C=CCNc1ncnc2c1ncn2[C@H]1CN(Cc2ccco2)C[C@@H](CO)O1,-4,-1,0,3927,/
CCC(=NCc1ccco1)c1c(O)n(C)c(=O)n(C)c1=O,-5,-5,0,6187,7
CCOC(=O)CC(=O)CSc1ccc2nnc(-c3ccc(C)cc3)n2n1,-7,4,2,22080*,4
O=C(COC(=O)c1cccc(OC(F)F)c1)NCC1CCCO1 (stereo unspecified),-6,3,0,3233,15
COc1ccc(-c2cc(C(=O)Nc3ccccc3SC)no2)cc1OC,-3,-1,2,23175*,-12
CN(C)c1ccc(NC(=O)CN2C(=O)c3ccccc3C2=O)cc1,5,39*,-3,4403,-4
Cc1ccc(N2CC(C(=O)Nc3cccnc3)CC2=O)cc1 (stereo unspecified),1,2,0,23113*,7
CCOC(=O)c1sc(NC(=O)c2ccc(=O)[nH]c2)nc1C,18,37*,2,3444,-8
O=c1ccc2nc3ccccc3sc-2c1,-8,-4,7,3920,/
CCCc1nc(-c2cc3ccc(C)cc3[nH]c2=O)no1,-8,-4,-1,5831,5
SMILES,Anthrax LF inh2,BoNT-F LC inh,BoNT A protease,Autofluor counter,MazF activator
O=C(COC(=O)C1CC1)Nc1ccc(Cl)cc1Cl,-2,-1,-2,8562,11
Cc1nc2sc(C(=O)OCC(=O)N3c4ccccc4CC3C)c(C)c2c(=O)[nH]1 (stereo unspecified),-2,7,1,4330,72*
Nn1c(SCC(=O)Nc2ccccc2F)nc2ccccc2c1=O,0,-2,?,16496*,14
O=C(NC(NC(=S)Nc1cccc(Cl)c1)C(Cl)(Cl)Cl)OCc1ccccc1 (stereo unspecified),-2,0,0,10289,84*
CC(Sc1ncnc2sccc12)C(=O)Nc1ccc(S(N)(=O)=O)cc1 (stereo unspecified),-2,-6,-1,3200,0
Cc1ccccc1-c1cc2nc(NCCc3ccncc3)n(C)c(=O)c2s1,-7,1,0,3874,/
Cc1nnc(NC(=O)CSc2nc3c(c(=O)n(C)c(=O)n3C)n2C(C)C)s1,-1,4,1,4381,3
C[C@H](NC(=O)c1cccc([N+](=O)[O-])c1)C(=O)OCC(=O)c1ccccc1Br,1,-8,0,3149,-4
O=C(O)c1cc([N+](=O)[O-])ccc1NCc1cccnc1,/,/,/,/,12
Clc1ccc(C[n+]2csc3ccccc32)cc1,-2,-6,0,2210,-33
Cn1c(CNC(=O)C2CCCCC2)cc2cc(Cl)ccc21,5,?,1,3777,0
O=C(NC1CCCCCC1)c1ccc(S(=O)(=O)NCc2ccco2)cc1,-1,-1,-1,23471*,-15
C/C(CC(=O)Nc1cc(C)ccn1)=N\NC(=O)C(=O)Nc1cccc(C)c1,-1,-2,0,2190,195*
COC(=O)c1ccccc1NC(=O)Cn1cnc2c(cnn2-c2ccccc2)c1=O,0,-7,0,9725,63*
CCOc1ccc(-c2cc(C(=O)NCCCN3CCN(CC)CC3)c3ccccc3n2)cc1,0,-4,?,21315*,15
O=C(CNC(=O)c1ccco1)OCc1c(F)cccc1Cl,-2,4,?,20975*,3
Cc1ccccc1CNC(=O)Cc1cccs1,-2,0,1,2431,0
COc1ccc(C(=O)Nc2ccccc2C(=O)NC2CC2)c(OC)c1OC,2,-1,0,3798,1
Cc1ccc(C(=O)N/N=C/c2cccnc2)cc1Cl,-1,-2,0,3030,-9
CC(C)c1ccc(C2(C)NC(=O)N(CC(=O)N3CCN(C(=O)c4cccs4)CC3)C2=O)cc1 (stereo unspecified),1,-12,-4,4646,7
CCN1C(=O)[C@H]2[C@@H](c3ccc(C(F)(F)F)cc3)N[C@]3(CCCN(Cc4ccccc4)C3=O)[C@H]2C1=O,1,8,0,3658,-1
CC1(C(=O)NCc2ccco2)Cc2c(-c3ccc(C(N)=O)cc3)ccnc2O1 (stereo unspecified),-9,2,0,3735,/
O=C(c1ccc(Br)s1)N1CCN(c2ncccn2)CC1,2,0,2,23389*,6
CCN(CC)CCN1C(=O)c2oc3ccccc3c(=O)c2C1c1ccc(F)cc1 (stereo unspecified),-4,-3,-2,21092*,13
COc1ccc(-n2c(=O)c3ccccc3n(CC(=O)NC3CCCC3)c2=O)c(OC)c1,-1,3,4,21567*,2
SMILES,Anthrax LF inh2,BoNT-F LC inh,BoNT A protease,Autofluor counter,MazF activator
OC(c1ccccc1)c1nc(/C=C/c2ccccc2)cs1 (stereo unspecified),-3,1,0,3760,/
COc1cc(OC)cc(-c2c(Sc3ccccc3)c3cc(-c4ccc5c(c4)OCCO5)ccc3n2C)c1,-8,0,-1,4162,/
CCOc1ccccc1C1CC(=O)Nc2cc3c(cc21)OCCO3 (stereo unspecified),-2,-4,-3,16905*,-8
CCOC1=C2[C@@H](CN(S(=O)(=O)c3ccc(C)cc3)[C@H]2c2ccccc2Cl)[C@H]2C(=O)N(C)C(=O)[C@H]2C1,5,1,0,5792,/
CCc1nc2c(OCCc3cccc(OC)c3)cccn2c1N(C)C(=O)c1cccs1,-1,-6,0,2876,/
Cc1cc(C)n2nc(C(=O)N3CCOCC3)nc2n1,-4,6,0,8807,5
